Shown is part of a subset that was picked to be rich in hits.
IL-1B inflam inh: qHTS for Inhibitors of Inflammasome Signaling: IL-1-beta AlphaLISA Primary Screen; THP-1 LPS/ATP IL-1B secretion, AlphaLISA, 16 h; hits give low values; activity change, % at 57.5 µM; 4.7% of 360,000 active; AID 743279, 2014; in the data active = activity change below about -50%; inconclusive = mostly about -30% to -49%
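Secreted IL-1B measured by AlphaLISA bead assay after 16 h compound exposure of THP-1 cells; compounds (final up to 57.5 uM) added 1 h before LPS (250 ng/mL) and ATP (1.25 mM) stimulation; lower signal means less secretion.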
TDP1 cell CPT: qHTS for Inhibitors of human tyrosyl-DNA phosphodiesterase 1 (TDP1): qHTS in cells in presence of CPT; chicken DT40 Tdp1-/-;hTDP1 cells + 20 nM CPT, ATP luminescence, 48 h; Potency, µM (highest dose often 46.2 µM), without a hit: top-dose activity change, negative = growth inhibition, usual class: inhibitors; 12% of 420,000 active; AID 686979, 2013; note: potency is the fitted concentration of half-maximal effect; nearly all actives have a fitted effect of over 55% in size
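Chicken DT40 Tdp1-/- cells complemented with human TDP1, 400 cells/well, exposed to compounds plus 20 nM camptothecin for at least 48 h at 37 C; viability read as ATP content by CellTiter-Glo luminescence.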
HT1080 IDH1KD tx: qHTS for induction of synthetic lethality in tumor cells producing 2HG: qHTS for the HT-1080-IDH1KD cell line | HT-1080 IDH1 knockdown viability, ATP luminescence, 48 h | Potency, µM (series often up to 46.1 µM), without a hit: at the highest dose activity, negative = toxicity, hits mostly cytotoxic | 2% of 360,000 active;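 note: potency is the fitted concentration of half-maximal effect; 0% = DMSO wells and -100% = cell-free medium wells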
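% activity derives from luminescence (CellTiter-Glo), normalised to DMSO and no-cell wells. HT-1080-IDH1KD cells, 750/well, had 48 h compound exposure at 37 °C.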
TDP1 cell noCPT: qHTS for Inhibitors of human tyrosyl-DNA phosphodiesterase 1 (TDP1): qHTS in cells in absence of CPT; DT40 Tdp1-/- hTDP1 cells, no CPT, ATP luminescence, 48 h; Potency, µM (doses to about 46.2 µM), for inactives: at the highest dose activity change, negative = growth inhibition, usual class: inhibitors; 15% of 420,000 active; AID 686978, 2013; note: potency is the fitted concentration of half-maximal effect; nearly all actives have a fitted effect of over 55% in size
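Seeded 400 DT40-hTDP1 cells/well (vehicle DMSO, no 20 nM CPT); pinned compounds; ≥48 hr at 37 °C; CellTiter-Glo luminescence as viability measure.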
HT1080NT lethal: qHTS for induction of synthetic lethality in tumor cells producing 2HG: qHTS for the HT-1080-NT fibrosarcoma cell line; Potency, µM (highest dose often 46.1 µM), without a hit: at the highest dose activity, negative = less viability, most hits filed as cytotoxic; 1.6% of 360,000 active; HT-1080-NT fibrosarcoma viability, CellTiter-Glo ATP luminescence, 48 h;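 note: NT is the 2HG producing partner of a matched IDH1 knockdown line; potency is the fitted concentration of half-maximal effect; 0% = DMSO-treated cells and -100% = media-only wells without cells; nearly all actives have a fitted effect of over 55% in size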
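Viability of the 2HG-overproducing fibrosarcoma line after 48 hours of compound exposure at 37 degrees C was determined by luminescence with CellTiter-Glo, and concentration-effect curves were then fitted and categorized.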
12-LOX inh: Primary qHTS assay for inhibitors of human arachidonate 12S-lipoxygenase (ALOX12): Round 2; Polyunsaturated fatty acid lipoxygenase ALOX12 (Homo sapiens), P18054; purified 12hLO, xylenol orange hydroperoxide absorbance; Potency, µM (series often up to 108 µM), for inactives: at the top dose activity change, negative = inhibition, hits mostly inhibitors; 1.1% of 580,000 active; AID 1671190, 2021; note: potency is the fitted concentration of half-maximal effect
Target sequence (P18054 whole entry, looked up): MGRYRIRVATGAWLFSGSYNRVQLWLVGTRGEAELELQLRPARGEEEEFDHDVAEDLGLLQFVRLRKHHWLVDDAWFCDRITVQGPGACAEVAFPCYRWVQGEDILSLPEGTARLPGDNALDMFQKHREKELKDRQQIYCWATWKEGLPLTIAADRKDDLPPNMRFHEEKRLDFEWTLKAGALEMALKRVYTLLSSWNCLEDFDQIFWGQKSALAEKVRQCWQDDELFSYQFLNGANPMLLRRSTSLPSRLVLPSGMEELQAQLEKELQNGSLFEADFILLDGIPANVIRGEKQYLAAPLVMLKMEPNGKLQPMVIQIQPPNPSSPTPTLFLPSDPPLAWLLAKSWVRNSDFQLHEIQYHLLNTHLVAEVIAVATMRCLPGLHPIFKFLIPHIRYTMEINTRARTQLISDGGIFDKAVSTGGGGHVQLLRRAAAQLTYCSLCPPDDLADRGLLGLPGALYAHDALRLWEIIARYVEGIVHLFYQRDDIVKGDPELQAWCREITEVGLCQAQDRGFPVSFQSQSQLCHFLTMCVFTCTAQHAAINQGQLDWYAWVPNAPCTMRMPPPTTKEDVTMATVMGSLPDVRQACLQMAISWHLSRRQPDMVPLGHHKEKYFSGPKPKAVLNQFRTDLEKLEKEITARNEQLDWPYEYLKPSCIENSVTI
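Hydroperoxide product was detected by ferrous iron/xylenol orange as the 573 to 405 nm absorbance ratio. Arachidonic acid at 40 uM (final) was turned over for 30 min at room temperature by 150 nM human 12hLO, pH 7.0 Hepes buffer, after 15 min compound preincubation.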
Numbers without * were called inactive; ? = inconclusive; . = no result given; [ ] = remark or other dose. Unless noted, calls come from the whole dose curve; as a rule, active = well fitted curve in the direction sought with a large enough effect; inconclusive = small, poorly fitted or top-dose-only effect, or another doubt; inactive = no such curve, though single readings can be large; an effect the other way counts as inactive or inconclusive. Unless noted, % is set by controls: 0 for no effect and ±100 for the full control effect.

SMILES	IL-1B inflam inh	TDP1 cell CPT	HT1080 IDH1KD tx	TDP1 cell noCPT	HT1080NT lethal	12-LOX inh
CCCCNC(=S)N1CCN(c2ccccc2Cl)CC1	-58*	-4%	5%	-25%	13%	-27%
CCOC(=O)c1cc(-c2ccc(C)cc2)n(CCC(=O)Nc2ccc(OC)c(OC)c2)c1C	.	?	.	18µM*	.	-13%
CC(C)CC(=O)Nc1ncc([N+](=O)[O-])s1	42	-19%	-13%	?	-3%	?
CN(C)c1ccc(C=Nc2cccc(C(=O)c3ccccc3)c2)cc1	.	.	.	.	.	-13%
COc1ccc(N(CC(=O)N2CCN(c3cccc(C)c3)C(C)C2)S(=O)(=O)c2c(C)n[nH]c2C)cc1 (stereo not drawn)	-61*	?	-21%	?	-5%	-19%
CC(CNC(=O)CCCn1c(=O)c2cccn2c2ccc(F)cc21)c1ccccc1 (stereo not drawn)	.	?	.	?	.	-12%
Cc1ccc(CN2COc3ccc4c(C)cc(=O)oc4c3C2)cc1	.	.	.	.	.	3%
O=C(/C=C/c1ccco1)Nc1cccc(NC(=O)/C=C/c2ccco2)n1	10	23µM*	12%	21µM*	0%	-30%
CC(Nc1ncnc2nc[nH]c12)c1ccccc1 (stereo not drawn)	10	16µM*	-4%	13µM*	4%	9%
C[C@H](CO)N1C[C@H](C)[C@@H](CN(C)C(=O)Nc2ccc(C(F)(F)F)cc2)Oc2c(NC(=O)Cc3ccccc3)cccc2C1=O	?	-21%	-9%	-24%	-4%	0%
CCCCC(=O)Nc1nc(C)c(-c2csc(Nc3cc(OC)ccc3OC)n2)s1	-25	6.5µM*	?	?	-9%	-29%
Cc1noc([C@@H](C)NC(=O)Nc2cccnc2)c1C(=O)O	.	.	.	.	.	-7%[176 µM]
c1cncc(-c2nc(Oc3cccc4ccccc34)c3ccccc3n2)c1	.	.	.	.	.	-11%
Cc1ccc(-c2nc(-c3nc(-c4cccs4)cs3)sc2C)cc1	.	.	.	.	.	56%
COCCNc1nc(NCCCN2CCCC2=O)c2sccc2n1	0	-3%	0%	-6%	15%	-7%
O=C(c1ccc2nc(N3CCOCC3)sc2c1)N1CCC(Cc2ccccc2)CC1	-20	?	0%	23µM*	?	10%
CC(C)(C)C(=O)NCC1CCN(Cc2nc(-c3ccccc3)no2)C1 (stereo not drawn)	.	.	.	.	.	22%
C=C1CCN([C@@H](Cc2ccccc2)C(=O)NCCCc2ccccc2)S(=O)(=O)c2ccccc21	4	23µM*	-8%	?	-9%	-3%
O=C(Cn1sc2ccccc2c1=O)Nc1ccc(Cl)cc1	-105*	5.2µM*	-21%	2.6µM*	?	-106%
COc1ccc(C(=O)COC(=O)C2CC(=O)N(NC(=O)c3ccc(Cl)c(Cl)c3)C2)cc1 (stereo not drawn)	.	.	.	.	.	1%
CCn1c(=O)c2cc(C(=O)N(CCCOC(C)C)Cc3ccco3)sc2c2ccccc21	.	?	.	21µM*	.	-17%
COc1ccc(-c2csc3ncnc(Nc4cc(OC)c(OC)c(OC)c4)c23)cc1	.	.	.	.	.	-25%

Compound activity: PubChem, National Center for Advancing Translational Sciences (NCATS)
